Laboratory results taken from the supplement of paper PMC9925115.
Where a name gives a salt, the structure may show the parent alone. ± gives the uncertainty stated by the source.

What follows are molecules tested on FLX1 (assay: cell viability z-score within plate (CellTiter-Glo), mean of 3 biological replicates; higher = higher viability relative to plate (less growth inhibition)). Details: 2 µM; time (hr): 120.
Description: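 FLX1 fibrolamellar carcinoma cells (DNAJB1-PRKACA fusion), 600 cells/well in 384-well plates, treated with a Selleck kinase inhibitor library (L1200) at 2 uM for 5 days (120 hr); viability by CellTiter-Glo. A z-score was computed within each plate and averaged over three biological replicates.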

SMILES | cell viability z-score within plate
Cc1cc(Nc2cc(N3CCN(C)CC3)nc(Sc3ccc(NC(=O)C4CC4)cc3)n2)n[nH]1 [Tozasertib (VX-680, MK-0457)] | 0.324 ± 0.42
Cn1cc(/C=C2\C(=O)Nc3cccnc32)c2ccccc21 | 0.84 ± 0.29
Cc1ccc(-n2nc(C(C)(C)C)cc2NC(=O)Nc2ccc(OCCN3CCOCC3)c3ccccc23)cc1 [Doramapimod (BIRB 796)] | 0.479 ± 0.82
CCCS(=O)(=O)Nc1ccc(F)c(C(=O)c2c[nH]c3ncc(Cl)cc23)c1F | 0.17 ± 0.093
CS(=O)(=O)N1CCN(Cc2cc3nc(-c4cccc5[nH]ncc45)nc(N4CCOCC4)c3s2)CC1 [Pictilisib (GDC-0941)] | 1.08 ± 0.18
C=CC(=O)Nc1cccc(Oc2nc(Nc3ccc(N4CCN(C)CC4)cc3OC)ncc2Cl)c1 | 0.221 ± 0.37
O=C(Nc1ccc(OC(F)(F)F)cc1)c1sccc1NCc1ccnc2ccccc12 | 0.792 ± 0.22
CS(=O)(=O)c1cccc(CNc2nc(Nc3ccc4c(c3)CCC(=O)N4)ncc2C(F)(F)F)c1 | -2.81 ± 1.3
CC(C)(C)c1cc(NC(=O)Nc2ccc(-c3cn4c(n3)sc3cc(OCCN5CCOCC5)ccc34)cc2)no1 [Quizartinib (AC220)] | -0.415 ± 0.29
COc1ccc(CNC(=O)Nc2ncc([N+](=O)[O-])s2)cc1 | 0.771 ± 0.6
O=C1NC(=O)/C(=C/c2ccc(-c3ccc(F)cc3O)o2)S1 | 1.21 ± 0.57
Cc1ccc(C(=O)Nc2ccc(CN3CCN(C)CC3)c(C(F)(F)F)c2)cc1C#Cc1cnc2cccnn12 | -1.09 ± 0.7
C=CC(=O)N1CCC[C@@H](n2nc(-c3ccc(Oc4ccccc4)cc3)c3c(N)ncnc32)C1 | 0.337 ± 0.4
COc1cc2ncnc(Nc3ccc(F)c(Cl)c3)c2cc1OCCCN1CCOCC1 [Gefitinib (ZD1839)] | -1.17 ± 1.2
CC[C@@H]1C(=O)N(C)c2cnc(Nc3ccc(C(=O)NC4CCN(C)CC4)cc3OC)nc2N1C1CCCC1 | -1.49 ± 0.57
CNC(=O)Nc1ccc(-c2nc(N3CC4CCC(C3)O4)c3cnn(C4CCC5(CC4)OCCO5)c3n2)cc1 | 0.631 ± 0.77
Oc1cc(O)cc(/C=C/c2ccc(O)c(O)c2)c1 [Piceatannol] | -0.333 ± 0.2
C=CC(=O)Nc1cccc(Sc2nc(Nc3ccc(N4CCN(C)CC4)cc3)ncc2Cl)c1 | 0.081 ± 0.26
CC(=O)Nc1nc(C)c(-c2ccc(Cl)c(S(=O)(=O)NCCO)c2)s1 | -0.0789 ± 0.1
O=C1NC(=O)C(c2ccccc2[N+](=O)[O-])=C1Nc1ccc(O)c(Cl)c1 | 0.229 ± 0.58

SMILES | cell viability z-score within plate
CN1CCN(CCOc2cc(OC3CCOCC3)c3c(Nc4c(Cl)ccc5c4OCO5)ncnc3c2)CC1 [Saracatinib (AZD0530)] | 0.194 ± 0.28
O=C(NC1CCNCC1)c1n[nH]cc1NC(=O)c1c(Cl)cccc1Cl | -0.72 ± 0.28
C=CC(=O)Nc1cccc(Nc2nc(Nc3ccc(Oc4ccnc(C(=O)NC)c4)cc3)ncc2F)c1 | 0.519 ± 0.21
CC(C)n1nc(-c2cc3cc(O)ccc3[nH]2)c2c(N)ncnc21 [Torkinib (PP242)] | -0.546 ± 0.32
COc1cc(N2CCC(N(C)C)CC2)ccc1Nc1ncc(Cl)c(Nc2ccccc2P(C)(C)=O)n1 | 0.0333 ± 0.4
O=C1NC(=O)[C@@H](c2cn3c4c(cccc24)CCC3)[C@@H]1c1c[nH]c2ccccc12 [Tivantinib (ARQ 197)] | -1.26 ± 0.51
CCS(=O)(=O)c1cccc(-c2cc(C(=O)NC3CCN(C)CC3)c(C)c3[nH]c4ncc(C)cc4c23)c1 | 0.278 ± 0.45
Cc1cc(N2CCOCC2)cc2[nH]c(-c3c(NC[C@@H](O)c4cccc(Cl)c4)cc[nH]c3=O)nc12 | -0.387 ± 0.41
C[C@@H](Oc1cc(-c2cnn(C3CCNCC3)c2)cnc1N)c1c(Cl)ccc(F)c1Cl | 0.281 ± 0.54
Oc1cccc(-c2nc(N3CCOCC3)c3oc4ncccc4c3n2)c1 | -0.163 ± 0.28
COC(=O)Nc1ccc(-c2nc(N3CCOCC3)c3cnn(C4CCN(C(=O)OC)CC4)c3n2)cc1 | 0.411 ± 0.44
COc1ccc2c(Oc3ccc(NC(=O)c4c(C)n(CC(C)(C)O)n(-c5ccccc5)c4=O)nc3)ccnc2c1 | 0.446 ± 0.46
COc1cc(Nc2ncc3c(n2)-c2ccc(Cl)cc2C(c2c(F)cccc2OC)=NC3)ccc1C(=O)O [Alisertib (MLN8237)] | 0.451 ± 0.63
COc1ccccc1-c1cc(Nc2cccc(CS(N)(=O)=O)c2)ncn1 | 0.545 ± 1.1
Cc1ccccc1CN1C2=NCCN2C(=O)C2=C1CCN(Cc1ccccc1)C2 [TIC10 Analogue] | 0.481 ± 0.4
Cc1c(NC(=O)c2ccc(C(C)(C)C)cc2)cccc1-c1cn(C)c(=O)c(Nc2ccc(C(=O)N3CCOCC3)cc2)n1 | 0.367 ± 0.26
Cn1cc(C2=C(c3ccc(Cl)cc3Cl)C(=O)NC2=O)c2ccccc21 | -1.2 ± 0.71
C=CC(=O)Nc1cccc(Nc2nc(Nc3ccc(OCCOC)cc3)ncc2F)c1 | -0.411 ± 0.22
COc1cc2ncnc(Nc3ccc(Cl)cc3F)c2cc1OC | 1.18 ± 0.67
CN1CC[C@H](c2c(O)cc(O)c3c(=O)cc(-c4ccccc4Cl)oc23)[C@H](O)C1 [Flavopiridol HCl] | 0.894 ± 0.42
